This is part of a sample that, as a whole, favours compounds with a hit. Of some 83,000 tested, about 20% had one in any assay.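 Compound tested at a single concentration for 48 hours in 96-well plates; a percent growth value below 10 was scored as active.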 A number with no mark means an inactive call. Active and inactive are the calls of the source.
Key:
Test in all cases: NCI-60 one-dose screen, 48 h (100 = growth as untreated, 0 = no growth, -100 = all killed)
[1] = system: DU-145 prostate; details: 10 µM unless noted
[2] = system: K-562 leukemia; details: 10 µM unless noted
[3] = system: MALME-3M melanoma; details: 10 µM unless noted
[4] = system: MDA-MB-231 breast; details: 10 µM unless noted
[5] = system: RXF 393 renal; details: 10 µM unless noted
[6] = system: SF-268 CNS; details: 10 µM unless noted
[7] = system: SF-295 CNS; details: 10 µM unless noted
[8] = system: SF-539 CNS; details: 10 µM unless noted
[9] = system: UACC-257 melanoma; details: 10 µM
[10] = system: M14 melanoma; details: 10 µM unless noted
[11] = system: HT29 colon; details: 10 µM unless noted
[12] = system: SNB-75 CNS; details: 10 µM unless noted
[13] = system: SNB-19 CNS; details: 10 µM unless noted
[14] = system: U251 CNS; details: 10 µM unless noted
[15] = system: PC-3 prostate; details: 10 µM unless noted
[16] = system: SK-MEL-5 melanoma; details: 10 µM unless noted
[17] = system: UACC-62 melanoma; details: 10 µM unless noted
[18] = system: LOX IMVI melanoma; details: 10 µM unless noted
[19] = system: HCT-15 colon; details: 10 µM unless noted
[20] = system: SK-MEL-28 melanoma; details: 10 µM unless noted

SMILES: NS(=O)(=O)Oc1ccc2nc(Nc3ccc(F)c(F)c3)ccc2c1
- growth [1]: 92.9%
- growth [2]: 67.6%
- growth [3]: 102%
- growth [4]: 94.3%
- growth [5]: 96.7%
- growth [6]: 88.1%
- growth [7]: 82.8%
- growth [8]: 89.9%
- growth [9]: 104%
- growth [10]: 87.9%
- growth [11]: 97.3%
- growth [12]: 81.3%
- growth [13]: 102%
- growth [14]: 91.9%
- growth [15]: 90.6%
- growth [16]: 98.7%
- growth [17]: 85.5%
- growth [18]: 85.3%

SMILES: CCNC(=NCCCN(C)C)N/C(N)=N/c1nc2ccccc2s1
- growth [1]: 99.5%
- growth [2]: 65.9%
- growth [3]: 97%
- growth [4]: 73.6%
- growth [5]: 65.4%
- growth [6]: 94.8%
- growth [7]: 92.4%
- growth [8]: 82.9%
- growth [9]: 104%
- growth [10]: 97%
- growth [19]: 77.4%
- growth [11]: 69.9%
- growth [13]: 90.1%
- growth [14]: 79.3%
- growth [16]: 93.4%
- growth [17]: 97.6%
- growth [18]: 73.5%
- growth [20]: 93.1%

SMILES: COc1ccc(S(=O)(=O)NCCCNc2nccc(-n3cnc4ccccc43)n2)cc1
- growth [1]: 100%
- growth [2]: 78.8%
- growth [3]: 107%
- growth [4]: 84.1%
- growth [5]: 80.6%
- growth [6]: 91.6%
- growth [7]: 90.5%
- growth [8]: 83.9%
- growth [9]: 100%
- growth [19]: 92.3%
- growth [11]: 99.7%
- growth [12]: 88.2%
- growth [13]: 100%
- growth [14]: 94.5%
- growth [15]: 89.7%
- growth [16]: 70.1%
- growth [17]: 76.3%
- growth [18]: 93.4%
- growth [20]: 106%

SMILES: C#C[C@]1(O)CC[C@H]2[C@@H]3CC=C4c5sc(Nc6nc(C)cc(OC)n6)nc5CC[C@]4(C)[C@H]3CC[C@@]21C
- growth [1]: 61.4%
- growth [2]: 14%
- growth [3]: 24%
- growth [4]: 56.1%
- growth [5]: -34.9% (active)
- growth [6]: 35.8%
- growth [7]: -60% (active)
- growth [8]: -14.8% (active)
- growth [9]: 46.1%
- growth [10]: 27%
- growth [11]: 60.8%
- growth [12]: -10.8% (active)
- growth [13]: 55%
- growth [14]: 34.2%
- growth [16]: 17.9%
- growth [17]: 0.98% (active)

SMILES: Nc1ccc(-c2nnc(SCc3ccc(O)c4ncccc34)n2-c2ccccc2)cc1
- growth [1]: 24.1%
- growth [2]: 15.9%
- growth [3]: 5.24% (active)
- growth [4]: 17%
- growth [5]: 13.5%
- growth [6]: 23.3%
- growth [7]: 0.907% (active)
- growth [8]: 10.5%
- growth [9]: 3.16% (active)
- growth [10]: 14.9%
- growth [19]: 11.3%
- growth [11]: 23.8%
- growth [13]: 12.4%
- growth [14]: 8.88% (active)
- growth [16]: -54.6% (active)
- growth [18]: 14%
- growth [20]: 34%

SMILES: O=C1Nc2ccc(Cl)cc2/C1=C/c1ccc(OCc2ccc(Br)cc2F)cc1
- growth [1]: 101%
- growth [2]: 91.2%
- growth [3]: 100%
- growth [4]: 94.7%
- growth [5]: 85.3%
- growth [6]: 98.5%
- growth [7]: 103%
- growth [8]: 99.4%
- growth [9]: 101%
- growth [10]: 90.1%
- growth [11]: 104%
- growth [12]: 100%
- growth [13]: 100%
- growth [14]: 97.4%
- growth [15]: 93%
- growth [16]: 92.6%
- growth [17]: 93.6%
- growth [18]: 92.7%
- growth [20]: 105%

SMILES: Nc1nc(-c2cccc([N+](=O)[O-])c2)c(N=Nc2ccccc2Cl)s1
- growth [1]: 52.6%
- growth [2]: 52.5%
- growth [3]: 111%
- growth [4]: 54.1%
- growth [5]: -13.6% (active)
- growth [6]: 68.4%
- growth [7]: 70.8%
- growth [8]: 17.8%
- growth [9]: 104%
- growth [10]: 77.7%
- growth [11]: 87.1%
- growth [12]: 76.8%
- growth [13]: 82%
- growth [14]: 43.9%
- growth [15]: 64.9%
- growth [16]: 80.8%
- growth [17]: 71.6%
- growth [18]: 25.3%

SMILES: O=S(=O)(NCCCNc1nccc(-n2cnc3ccccc32)n1)c1ccc(F)cc1
- growth [1]: 87.2%
- growth [2]: 37.2%
- growth [3]: 86.1%
- growth [4]: 74.4%
- growth [5]: 163%
- growth [6]: 86.3%
- growth [7]: 70.6%
- growth [8]: 86.2%
- growth [9]: 66.2%
- growth [19]: 82.8%
- growth [11]: 92.8%
- growth [12]: 82.5%
- growth [13]: 92.6%
- growth [14]: 93.8%
- growth [15]: 69.3%
- growth [16]: 2.63% (active)
- growth [17]: 61.6%
- growth [18]: 74%

SMILES: CN1CCN(c2ccc3c(c2)nc(NNC(=O)c2ccncn2)c2cccn23)CC1
- growth [1]: 27.5%
- growth [2]: 25.6%
- growth [3]: 43.9%
- growth [4]: 36.9%
- growth [5]: 66.5%
- growth [6]: 26.6%
- growth [7]: 0.713% (active)
- growth [8]: 24.2%
- growth [9]: 42.8%
- growth [10]: 9.89% (active)
- growth [11]: 32.7%
- growth [12]: 61.9%
- growth [13]: 35.1%
- growth [14]: 34%
- growth [15]: 46.5%
- growth [16]: 13.7%
- growth [17]: 22.2%
- growth [18]: 11.4%
- growth [20]: 28.3%

SMILES: O=C1Nc2cc(OC(F)(F)F)ccc2Oc2ccc(-c3ccnc(N4CC[C@H](O)C4)c3)cc21
- growth [1]: -39.1% (active)
- growth [2]: 5.41% (active)
- growth [3]: 39.4%
- growth [4]: 17.2%
- growth [5]: -10% (active)
- growth [6]: 19.1%
- growth [7]: 3.93% (active)
- growth [8]: -28.7% (active)
- growth [9]: 72%
- growth [10]: -1.7% (active)
- growth [11]: -58.7% (active)
- growth [12]: -6% (active)
- growth [13]: 35.9%
- growth [14]: 4.76% (active)
- growth [15]: 15%
- growth [16]: -58.4% (active)
- growth [17]: 28.8%
- growth [18]: 3.23% (active)
- growth [20]: 24.6%

SMILES: COc1ccc(-c2nc3cc(Cl)c(Cl)cc3n2CC(=O)N=Nc2c(O)[nH]c3ccccc23)cc1
- growth [1]: -11.4% (active)
- growth [2]: 28.7%
- growth [3]: 35.9%
- growth [4]: 54.2%
- growth [5]: -21.8% (active)
- growth [6]: 64.4%
- growth [7]: 79.4%
- growth [8]: 13.7%
- growth [9]: 95.7%
- growth [10]: 50.5%
- growth [11]: 78.9%
- growth [12]: 60%
- growth [13]: 91.3%
- growth [14]: 71%
- growth [15]: 76.1%
- growth [16]: 53.6%
- growth [17]: 68.1%
- growth [18]: 9.62% (active)
- growth [20]: 74.7%

SMILES: O=C(/C=C1\C=CN(CCCCO)c2ccccc21)n1ccc2ccccc21
- growth [1]: 107%
- growth [2]: 109%
- growth [3]: 99.2%
- growth [4]: 98.5%
- growth [5]: 113%
- growth [6]: 107%
- growth [7]: 103%
- growth [8]: 98.6%
- growth [9]: 105%
- growth [10]: 94.6%
- growth [11]: 109%
- growth [13]: 94.8%
- growth [14]: 102%
- growth [15]: 107%
- growth [16]: 98.1%
- growth [17]: 87.6%
- growth [18]: 114%
- growth [20]: 108%

SMILES: COc1ccc(-c2ccc3c4c(cccc24)C(=O)N(N2C(=O)c4cccc5cccc(c45)C2=O)C3=O)cc1
- growth [1]: 112%
- growth [2]: 86.4%
- growth [3]: 93.1%
- growth [4]: 83.7%
- growth [5]: 108%
- growth [6]: 97.8%
- growth [7]: 105%
- growth [8]: 95.7%
- growth [9]: 105%
- growth [10]: 94.1%
- growth [11]: 99.1%
- growth [12]: 73.4%
- growth [13]: 96.3%
- growth [14]: 104%
- growth [15]: 87.7%
- growth [16]: 99.6%
- growth [17]: 96.8%

Reference: PubChem BioAssay (NCI)
